Measurements reported in the supplement of paper PMC10849652.
About 8,800 targets were measured; listed, in parts, are those with a hit and a random draw of the rest. About 0.5% of all pairs of compound and target were hits. Values without a mark were called inactive.

What was measured:
Assay in all cases: log2 fold change, soluble protein after heating vs DMSO (PISA); higher = thermal stabilisation; K562 lysate, 10 uM; active = over 0.2 and 3.5 SD of the protein, either way, in both replicates (recomputed)
erlotinib = compound: C#Cc1cccc(Nc2ncnc3cc(OCCOC)c(OCCOC)cc23)c1 [erlotinib]
In short: (§1)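 Values give the log-two fold change in thermal stability against solvent controls, from duplicates. Crude K562 extract at 1 mg/mL protein, made by dounce homogenisation in PBS pH 7.4 with 1 mM MgCl2, was treated with 10 μM compound for 30 min. After 3 min heating across 48°C-58°C, aliquots were pooled, adjusted to 0.5% NP-40 at 4°C and centrifuged at 21,000xg for 90 min. The supernatant was measured by TMTpro 16plex LC-MS/MS with channel sums equalised.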

[1] = compound: C/C(=N\NC(=O)C1=CC(=CC=C1)S(=O)(=O)N2CCOCC2)/C3=C(C=CC(=C3)Cl)O
In short: as §1

[2] = compound: C1=CC(=CC=C1C2=NC3=C(N2)C=C(C=C3)C(=O)N)OC4=CC=C(C=C4)Cl
In short: as §1

[3] = compound: C1=CC2=C(C=CC(=C2)/C=C\3/C(=O)NC(=NCC4=CC=CS4)S3)N=C1
In short: as §1

[4] = compound: C1=CC2=NC=CN=C2C=C1/C=C/3\C(=O)NC(=O)S3
In short: as §1

[5] = compound: C1=CC=C(C=C1)C2=NC(=C(N2)C3=CC=NC=C3)C4=CC(=C(C=C4)Cl)O
In short: as §1

[6] = compound: C1=CC=C2C(=C1)C3=NNC4=CC=CC(=C43)C2=O
In short: as §1

[7] = compound: C1CCN(C1)C(=O)NC2=CC=CC(=C2)NC3=NC=C(C(=N3)NCCC4=CN=CN4)Br
In short: as §1

[8] = compound: C1CN(CCC1(CC2=CC=C(C=C2)Cl)N)C3=NC=NC4=C3C=CN4
In short: as §1

IRAK-1-4 Inhibitor I = compound: C1COCCN1CCN2C3=CC=CC=C3N=C2NC(=O)C4=CC(=CC=C4)[N+](=O)[O-] [IRAK-1-4 Inhibitor I]
In short: as §1

UniProt Q13242, sequence (Q13242 whole entry, looked up): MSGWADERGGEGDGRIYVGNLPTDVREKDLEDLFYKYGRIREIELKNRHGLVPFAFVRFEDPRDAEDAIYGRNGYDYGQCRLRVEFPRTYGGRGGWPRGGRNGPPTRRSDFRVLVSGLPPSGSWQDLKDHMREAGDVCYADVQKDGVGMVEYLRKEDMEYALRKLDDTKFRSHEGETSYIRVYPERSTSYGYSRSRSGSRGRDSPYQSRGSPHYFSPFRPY
UniProt Q16629, sequence (Q16629 whole entry, looked up): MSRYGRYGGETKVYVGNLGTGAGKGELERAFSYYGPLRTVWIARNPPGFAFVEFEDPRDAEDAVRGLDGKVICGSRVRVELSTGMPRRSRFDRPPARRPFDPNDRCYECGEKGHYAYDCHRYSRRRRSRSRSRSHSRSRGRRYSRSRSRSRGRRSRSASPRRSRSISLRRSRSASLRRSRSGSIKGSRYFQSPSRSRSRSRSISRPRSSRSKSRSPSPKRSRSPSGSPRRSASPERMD
UniProt Q8WUM9, sequence (Q8WUM9 whole entry, looked up): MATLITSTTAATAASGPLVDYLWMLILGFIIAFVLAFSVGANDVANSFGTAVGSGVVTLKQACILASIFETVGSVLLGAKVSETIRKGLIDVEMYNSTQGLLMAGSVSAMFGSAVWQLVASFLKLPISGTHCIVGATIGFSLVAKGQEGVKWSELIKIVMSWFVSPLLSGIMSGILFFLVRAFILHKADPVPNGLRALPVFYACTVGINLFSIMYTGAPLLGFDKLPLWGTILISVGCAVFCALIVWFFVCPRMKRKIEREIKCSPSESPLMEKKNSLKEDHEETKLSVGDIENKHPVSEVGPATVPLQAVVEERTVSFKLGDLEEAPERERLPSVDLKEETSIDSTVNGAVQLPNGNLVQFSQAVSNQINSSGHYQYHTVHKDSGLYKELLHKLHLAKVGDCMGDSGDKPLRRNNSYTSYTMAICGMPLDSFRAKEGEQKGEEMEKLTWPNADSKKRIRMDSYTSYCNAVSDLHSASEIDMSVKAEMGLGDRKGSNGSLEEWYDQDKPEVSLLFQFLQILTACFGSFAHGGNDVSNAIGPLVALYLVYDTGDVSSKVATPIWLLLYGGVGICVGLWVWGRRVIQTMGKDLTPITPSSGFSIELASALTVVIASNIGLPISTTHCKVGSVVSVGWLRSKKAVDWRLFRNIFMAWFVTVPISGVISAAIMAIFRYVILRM
UniProt P08047, sequence (P08047 whole entry, looked up): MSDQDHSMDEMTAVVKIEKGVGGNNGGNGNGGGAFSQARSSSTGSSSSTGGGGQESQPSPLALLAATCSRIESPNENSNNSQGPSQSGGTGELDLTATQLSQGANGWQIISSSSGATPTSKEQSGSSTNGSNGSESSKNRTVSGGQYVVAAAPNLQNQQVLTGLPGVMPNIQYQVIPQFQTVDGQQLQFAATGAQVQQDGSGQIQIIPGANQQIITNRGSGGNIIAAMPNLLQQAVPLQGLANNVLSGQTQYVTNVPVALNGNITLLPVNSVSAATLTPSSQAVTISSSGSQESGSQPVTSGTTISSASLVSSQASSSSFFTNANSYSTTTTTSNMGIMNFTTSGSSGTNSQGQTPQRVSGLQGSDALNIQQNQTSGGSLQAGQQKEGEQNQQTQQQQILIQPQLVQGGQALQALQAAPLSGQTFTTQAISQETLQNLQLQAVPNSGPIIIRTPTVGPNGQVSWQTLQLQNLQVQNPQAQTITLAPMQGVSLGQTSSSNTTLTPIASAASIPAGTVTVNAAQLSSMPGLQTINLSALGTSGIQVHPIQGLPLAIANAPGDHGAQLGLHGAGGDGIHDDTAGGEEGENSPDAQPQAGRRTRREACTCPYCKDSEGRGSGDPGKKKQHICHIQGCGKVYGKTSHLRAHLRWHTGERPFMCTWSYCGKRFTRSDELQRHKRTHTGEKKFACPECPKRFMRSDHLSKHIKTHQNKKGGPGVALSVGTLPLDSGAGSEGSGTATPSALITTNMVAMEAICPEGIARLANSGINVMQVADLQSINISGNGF
UniProt O15198, sequence (O15198 whole entry, looked up): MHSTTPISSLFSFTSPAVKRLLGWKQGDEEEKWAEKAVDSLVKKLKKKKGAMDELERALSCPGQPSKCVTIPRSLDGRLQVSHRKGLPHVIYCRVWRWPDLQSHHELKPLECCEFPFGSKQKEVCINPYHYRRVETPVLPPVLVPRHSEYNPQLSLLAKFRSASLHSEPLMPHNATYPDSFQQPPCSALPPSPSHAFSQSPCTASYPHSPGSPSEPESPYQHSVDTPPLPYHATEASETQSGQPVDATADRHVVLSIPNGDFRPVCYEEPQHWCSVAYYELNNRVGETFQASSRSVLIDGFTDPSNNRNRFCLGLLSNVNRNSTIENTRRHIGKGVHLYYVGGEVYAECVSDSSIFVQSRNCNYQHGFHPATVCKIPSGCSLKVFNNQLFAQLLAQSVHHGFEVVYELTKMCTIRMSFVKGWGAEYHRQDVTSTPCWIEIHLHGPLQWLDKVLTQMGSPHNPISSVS
UniProt Q9BVQ7, sequence (Q9BVQ7 whole entry, looked up): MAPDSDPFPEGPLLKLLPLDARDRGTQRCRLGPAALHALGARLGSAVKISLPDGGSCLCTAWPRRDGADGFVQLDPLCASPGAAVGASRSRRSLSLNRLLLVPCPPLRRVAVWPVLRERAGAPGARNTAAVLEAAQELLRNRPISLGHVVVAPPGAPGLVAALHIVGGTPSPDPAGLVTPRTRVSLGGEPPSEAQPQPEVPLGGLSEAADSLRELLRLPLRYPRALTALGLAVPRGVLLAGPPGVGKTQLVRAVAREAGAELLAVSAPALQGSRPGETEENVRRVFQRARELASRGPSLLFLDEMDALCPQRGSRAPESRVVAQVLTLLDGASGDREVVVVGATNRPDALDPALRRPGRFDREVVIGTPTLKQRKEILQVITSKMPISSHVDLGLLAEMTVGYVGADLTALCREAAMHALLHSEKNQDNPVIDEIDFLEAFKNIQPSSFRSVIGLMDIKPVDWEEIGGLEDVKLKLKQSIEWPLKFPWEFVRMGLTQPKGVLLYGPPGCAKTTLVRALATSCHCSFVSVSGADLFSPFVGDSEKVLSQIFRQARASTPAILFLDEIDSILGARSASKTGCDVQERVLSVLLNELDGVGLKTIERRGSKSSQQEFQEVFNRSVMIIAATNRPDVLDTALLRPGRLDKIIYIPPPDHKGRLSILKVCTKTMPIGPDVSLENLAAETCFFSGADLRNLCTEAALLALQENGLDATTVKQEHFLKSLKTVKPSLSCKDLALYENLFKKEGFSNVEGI
UniProt P35711, sequence (P35711 whole entry, looked up): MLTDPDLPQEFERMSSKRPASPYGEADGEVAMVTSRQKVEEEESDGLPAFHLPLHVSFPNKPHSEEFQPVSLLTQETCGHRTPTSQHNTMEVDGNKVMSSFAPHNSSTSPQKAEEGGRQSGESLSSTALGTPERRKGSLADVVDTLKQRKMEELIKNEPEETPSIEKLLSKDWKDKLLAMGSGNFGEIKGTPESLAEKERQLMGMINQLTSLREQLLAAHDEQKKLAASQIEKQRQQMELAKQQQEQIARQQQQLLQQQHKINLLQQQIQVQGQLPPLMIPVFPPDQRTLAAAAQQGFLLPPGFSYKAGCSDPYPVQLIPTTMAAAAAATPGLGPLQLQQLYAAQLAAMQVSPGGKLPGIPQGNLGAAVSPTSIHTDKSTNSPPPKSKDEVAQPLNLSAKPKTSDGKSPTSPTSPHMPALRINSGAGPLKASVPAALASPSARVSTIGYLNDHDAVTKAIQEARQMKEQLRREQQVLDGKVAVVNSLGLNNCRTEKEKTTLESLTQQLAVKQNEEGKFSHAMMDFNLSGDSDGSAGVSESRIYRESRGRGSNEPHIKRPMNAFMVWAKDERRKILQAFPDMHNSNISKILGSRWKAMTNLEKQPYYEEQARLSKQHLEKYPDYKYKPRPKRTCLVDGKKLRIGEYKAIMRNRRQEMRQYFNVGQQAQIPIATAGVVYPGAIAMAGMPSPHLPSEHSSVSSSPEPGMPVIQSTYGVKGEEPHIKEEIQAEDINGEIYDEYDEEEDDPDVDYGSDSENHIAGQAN
UniProt Q92540, sequence (Q92540 whole entry, looked up): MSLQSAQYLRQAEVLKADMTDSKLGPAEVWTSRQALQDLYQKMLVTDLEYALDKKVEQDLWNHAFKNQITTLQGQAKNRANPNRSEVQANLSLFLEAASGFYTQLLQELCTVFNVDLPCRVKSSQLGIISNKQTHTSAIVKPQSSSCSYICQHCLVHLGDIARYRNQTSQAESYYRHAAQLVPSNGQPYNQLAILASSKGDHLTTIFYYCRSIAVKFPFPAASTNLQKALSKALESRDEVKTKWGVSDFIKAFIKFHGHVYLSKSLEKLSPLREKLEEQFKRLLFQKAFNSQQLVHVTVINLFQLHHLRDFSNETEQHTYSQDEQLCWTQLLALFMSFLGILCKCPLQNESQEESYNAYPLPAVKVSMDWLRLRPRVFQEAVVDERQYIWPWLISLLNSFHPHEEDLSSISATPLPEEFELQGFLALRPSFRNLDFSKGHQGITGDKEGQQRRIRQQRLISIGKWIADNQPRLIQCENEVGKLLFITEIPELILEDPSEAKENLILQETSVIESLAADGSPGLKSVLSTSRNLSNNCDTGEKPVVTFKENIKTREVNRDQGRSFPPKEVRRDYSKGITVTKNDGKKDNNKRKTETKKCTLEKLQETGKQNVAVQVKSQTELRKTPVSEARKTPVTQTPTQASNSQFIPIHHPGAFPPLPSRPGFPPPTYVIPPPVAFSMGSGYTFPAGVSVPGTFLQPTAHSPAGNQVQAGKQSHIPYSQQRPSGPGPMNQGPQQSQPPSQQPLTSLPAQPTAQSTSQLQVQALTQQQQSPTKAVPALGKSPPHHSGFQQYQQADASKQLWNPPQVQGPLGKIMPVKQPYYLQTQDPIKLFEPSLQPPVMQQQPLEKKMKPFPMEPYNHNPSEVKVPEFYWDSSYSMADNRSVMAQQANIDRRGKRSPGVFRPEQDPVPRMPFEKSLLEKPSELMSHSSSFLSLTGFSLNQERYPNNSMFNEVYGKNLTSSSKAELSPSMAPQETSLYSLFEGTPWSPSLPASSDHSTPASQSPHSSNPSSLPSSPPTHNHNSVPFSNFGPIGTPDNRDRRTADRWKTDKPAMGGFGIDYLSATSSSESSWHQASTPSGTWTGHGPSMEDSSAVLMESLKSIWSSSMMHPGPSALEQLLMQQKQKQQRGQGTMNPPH

Target	log2 fold change (erlotinib)	log2 fold change [1]	log2 fold change [2]	log2 fold change [3]	log2 fold change [4]	log2 fold change [5]	log2 fold change [6]	log2 fold change [7]	log2 fold change [8]	log2 fold change (IRAK-1-4 Inhibitor I)
SVIP (UniProt Q8NHG7)	0.037	0.013	-0.004	-0.007	0.001	0.041	-0.012	0.107	0.057	0.001
SRSF7 (UniProt Q16629)	0.019	-0.068	-0.043	0.002	-0.066	-0.02	-0.016	0.032	0.008	-0.03
STIM1 (UniProt Q13586)	-0.037	0.089	-0.014	0.021	0.001	-0.016	-0.059	-0.009	0.005	-0.01
SPATA5L1 (UniProt Q9BVQ7)	0.09	-0.053	-0.017	0.044	0.004	0.069	0.01	0.027	0.032	0.015
SRSF9 (UniProt Q13242)	0.027	0.263 (active)	0.007	0.077	0.052	-0.01	0.097	0.072	0.007	0.012
SMAP2 (UniProt Q8WU79)	-0.009	-0.018	0.073	0	0.023	-0.2	0.015	0.037	0.023	0.044
SOAT1 (UniProt P35610)	0.06	-0.007	-0.042	0	-0.048	0.056	-0.058	-0.056	-0.019	0
SLC27A4 (UniProt Q6P1M0)	0.022	0.01	-0.023	0.052	0.063	-0.009	0.041	0.015	0.084	-0.003
SHKBP1 (UniProt Q8TBC3)	-0.005	-0.064	0.058	0.004	0.011	0.01	-0.018	0.076	0.189	0.022
SLC12A6 (UniProt Q9UHW9)	-0.014	-0.073	-0.047	0.013	-0.006	-0.028	-0.01	-0.024	0.068	-0.01
STK26 (UniProt Q9P289)	0.008	-0.007	-0.005	-0.009	0.002	-0.002	0.06	0.03	-0.011	-0.018
SMG7 (UniProt Q92540)	0.007	-0.03	-0.022	-0.058	-0.066	-0.047	-0.032	-0.077	-0.01	-0.011
SOX5 (UniProt P35711)	-0.169	0.08	0.025	0.38 (active)	0.131	0.059	-0.239	0.028	0.154	0.044
SMC2 (UniProt O95347)	-0.001	-0.011	-0.011	0.001	0.012	0.013	-0.036	0.003	-0.008	-0.019
STN1 (UniProt Q9H668)	-0.126	0.049	0.142	0.075	-0.098	0.019	-0.061	-0.045	0.043	0.034
SKA3 (UniProt Q8IX90)	0.018	-0.081	0.02	-0.01	-0.052	-0.022	0.001	-0.02	0.042	0.013
SMN1 (UniProt Q16637)	0.038	0.009	0.042	-0.075	-0.055	0.096	-0.068	-0.046	-0.104	0.02
SLC39A11 (UniProt Q8N1S5)	-0.093	0.116	-0.047	-0.139	-0.071	0.05	0.062	0.385 (active)	0.058	-0.053
TANGO6 (UniProt Q9C0B7)	0.045	-0.04	0.012	-0.011	0.009	-0.049	-0.048	0.007	0.023	0.048
SRSF2 (UniProt Q01130)	0.005	0.041	0.026	-0.038	-0.018	-0.017	-0.031	0.023	-0.037	0.04
SP1 (UniProt P08047)	-0.012	-0.04	0.053	0.093	-0.047	0.007	0.04	0.004	0.013	0.034
SLC20A1 (UniProt Q8WUM9)	0.032	0.059	0.089	-0.097	0.005	0.02	0.085	0.069	0.214	0.05
STK11IP (UniProt Q8N1F8)	0.015	0.008	-0.002	-0.071	0.007	-0.007	0.025	-0.029	0.033	0.053
SMAD9 (UniProt O15198)	0.005	0.048	-0.037	0.007	0.018	0.053	0.017	-0.048	-0.059	0
SH3BGRL2 (UniProt Q9UJC5)	0.007	-0.109	0.035	0.045	-0.049	0.01	0.018	-0.087	0.034	0.007
SHCBP1 (UniProt Q8NEM2)	0.034	0.01	-0.035	-0.023	0.007	0.032	0.005	0.014	-0.014	0.018
SSX5 isoform 2 (UniProt O60225)	-0.302	0.12	-0.142	0.195	-0.125	0.043	-0.027	0.23	-0.219	0.007
SNX6, A0A0A0MRI2	0.012	0.056	-0.029	0.04	-0.028	0.013	-0.073	0.024	-0.047	-0.013
SPR (UniProt P35270)	-0.027	0.014	-0.021	0.056	0.049	1.04 (active)	0.013	0.008	-0.041	0.049
SLC25A32 (UniProt Q9H2D1)	0.035	0.02	-0.062	0.011	-0.013	-0.027	0.056	0.018	-0.002	0.029
